# Assay outcomes: PubChem, several laboratories
# BaF3 parental = parental Ba/F3 cell viability inhibition, counter-screen for JAK2V617F inhibitor project, murine pro-B, CellTiter-Glo luminescence; AID 1486, 2009; inhibition, % at 5.6 µM; 220,000 tested, 1.1% active; CellTiter-Glo ATP luminescence;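 active means inhibition above a per-campaign cutoff, the mean inhibition of all tested compounds plus 3 SD, cut at about 27% in these data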;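 further: 0% = DMSO wells and 100% = JAK Inhibitor I control wells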
# APP transl inh = inhibitors of APP translation via 5'UTR reporter, primary screen, APP 5'UTR luciferase, SH-SY5Y cells. 190,000 tested, 0.82% active. inhibition, % at 2 µM. AID 1285, 2008. SH-SY5Y APP 5'UTR-luciferase reporter, luminescence;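 active means inhibition above a set limit, derived from the sample mean plus 3 SD, cut at about 45% in these data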
# KLF5 inhibitor = KLF5 expression inhibitors, primary screen, DLD-1 cells, luminescence; DLD-1 KLF5 promoter-luciferase reporter; inhibition, % at 5 µM; 290,000 tested, 0.23% active; AID 1700, 2009;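 active means inhibition above a per-plate limit of that plate's mean compound inhibition plus 3 SD, cut at about 60% in these data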;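 further: 0% = DMSO wells and 100% = LY294002 at 200 µM; higher means less KLF5 promoter-driven luciferase light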
# IEC-6 cytotox = cytotoxicity in IEC-6 intestinal epithelial cells, primary screen, cytotoxicity control for KLF5 inhibitor project, cell-based, luminescence; IEC-6 cytotoxicity, luminescence viability; inhibition, % at 5 µM; 290,000 tested, 0.78% active; AID 1825, 2009; in the data active means inhibition above about 22%;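 further: 0% = plate median of test compound wells and 100% = cytotoxic reference compound wells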
# aSyn 5UTR inh = MLPCN primary screen, SNCA 5' untranslated region; inhibition, % (tested at 7.5 µM); 300,000 tested, 0.82% active; alpha-synuclein 5'UTR reporter, inhibitor activity; AID 1813, 2009; in the data active means inhibition above about 60%;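 further: H4 neuroglioblastoma cells stably carrying SNCA 5'UTR luciferase fusion; 0% = DMSO wells and 100% = positive control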
# Ba/F3 V617F tox = reduced viability of JAK2V617F-dependent Ba/F3 cells, primary screen, JAK2V617F inhibitor project, cell-based, Ba/F3 EpoR-JAK2V617F, luminescence | ATP luminescence | inhibition, % at 5.6 µM | 220,000 tested, 1.1% active;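 active means inhibition above the campaign mean plus 3 SD over all tested compounds, cut at about 24% in these data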;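 further: cytokine-independent growth of Ba/F3 cells driven by EpoR plus mutant JAK2; 0% = DMSO-treated cells and 100% = JAK inhibitor I control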
# The depositor's hits bear a star; · = not tested or not shown. Compounds with a hit are over-represented: about 2.2% of the library has one in this group of screens.
SMILES,BaF3 parental,APP transl inh,KLF5 inhibitor,IEC-6 cytotox,aSyn 5UTR inh,Ba/F3 V617F tox
COc1ccc(-n2c(-c3ccc(Br)cc3)c[n+]3c2SC(C)C3)cc1 (stereo unspecified),67*,-37,-25,5,-3,76*
CC(C)(C)c1cc(CCC(=O)NCc2ccccn2)cc(C(C)(C)C)c1O,·,·,-8,1,-35,·
CC(=O)Nc1ccc(/C(C)=N/NC(=O)c2ccc(F)cc2)cc1,6,2,-26,-1,-40,0
COc1ccc(C(Sc2ccccc2)c2ccccc2)cc1OC (stereo unspecified),·,·,·,·,21,·
CCCOc1ccc(Br)cc1CSC(=N)N,41*,-1,-16,21,-35,38*
C/C(=N\NC(=O)CSc1nc2ccccc2s1)c1ccco1,5,-2,-35,1,-59,0
COc1ccc(S(=O)(=O)N2CCC(C(=O)Nc3ccc(S(=O)(=O)N4CCCC4)cc3)CC2)cc1OC,·,·,·,·,23,·
CN1/C(=C\C=O)C(C)(C)c2ccccc21,49*,10,-10,4,19,39*
CSc1ccccc1NC(=O)CSCc1ccc(C)cc1,2,10,-16,0,-113,0
CC1CCN(C2=C(NS(=O)(=O)c3ccccc3)C(=O)c3ccccc3C2=O)CC1,-2,·,-56,-3,-9,1
CC1=CC(C)(C)Nc2ccc(OC(=O)CN3C(=O)CCC3=O)cc21,4,26,-10,4,31,4
CC(C)=CCCC(C)CN1CCC(N2CCC(C(=O)NC(C)C)CC2)CC1 (stereo unspecified),12,-7,-17,4,-22,9
N#C/C(=N\Nc1cccc(C(F)(F)F)c1)C(=O)c1ccsc1,32*,·,-62,16,-109,18
NC(=O)CC(NC(=O)Cc1cccc2ccccc12)c1ccc(N2CCC(N3CCCC3)CC2)c([N+](=O)[O-])c1 (stereo unspecified),·,·,4,3,27,·
CCC(CC)c1nnc(NC(=O)Cc2ccccc2[N+](=O)[O-])s1,4,0,-15,8,-15,2
O=[N+]([O-])c1ccc(C[n+]2cccc3ccccc32)cc1,-1,-20,-17,4,10,0
COc1ccc(CN(C(=O)/C=C/C(=O)c2ccc(OC)cc2O)C(C(=O)NC2CCCCC2)c2ccncc2)cc1 (stereo unspecified),10,25,7,-4,13,4
Cc1c(C(C)C)c(=O)n(-c2ccc(S(=O)(=O)NC3CCCCC3)cc2)n1C,41*,12,-4,5,14,37*
CCCn1ncc(CN2CCN(Cc3ccsc3)C(CCO)C2)c1C (stereo unspecified),-1,14,11,-1,-20,0
c1ccc(-c2csc3ncnc(NCC4COc5ccccc5O4)c23)cc1 (stereo unspecified),71*,19,3,10,14,72*
CCc1ccc(OCCCOc2ccc(C=O)cc2)cc1,102*,8,-48,-5,4,1
Cc1cccc(N2CC(O)(c3cccs3)[N+]3=C2CCCCC3)c1 (stereo unspecified),52*,1,-25,-1,12,30*
Cc1ccccc1N1C(N)=NC(N)=NC1(C)C,57*,-4,-17,-4,9,56*
O=C(NCCCn1ccnc1)c1ccc(S(=O)(=O)N2CCCCCC2)cc1,2,1,-3,-4,-9,-2
CN1\C(=C/C=C/C=C/C=[N+](C)C)C(C)(C)c2ccccc21,33*,10,-14,-7,36,38*
SMILES,BaF3 parental,APP transl inh,KLF5 inhibitor,IEC-6 cytotox,aSyn 5UTR inh,Ba/F3 V617F tox
CCOC(=O)c1cc2c(ccn2-c2ccc(F)cc2)n1CC(=O)NC(C)(C)C,90*,-3,11,9,-6,5
CN(C)CCN1C(=O)C(=O)/C(=C(/O)c2ccc(S(=O)(=O)N3CCOCC3)cc2)C1c1ccc(F)cc1 (stereo unspecified),·,·,-16,4,21,·
O=C(c1ccncc1)N(Cc1cc2ccccc2[nH]c1=O)C1CCCCC1,29*,12,22,8,29,40*
CCOC(=O)C1CCCN(C(=O)c2cc(S(=O)(=O)N(C)C)ccc2N2CCCC2)C1 (stereo unspecified),·,·,·,·,-9,·
FC(F)(F)c1nnc2c(Sc3ccc(Cl)cc3)nc3ccccc3n12,4,7,-29,2,37,4
Cc1ccccc1C(=O)NNC(=O)C12CC3CC(CC(C3)C1)C2,-6,13,4,2,13,-3
CC1(C)CC(=O)c2c(nc(SCC(=O)Nc3nsc(-c4ccccc4)n3)c(C#N)c2-c2ccccc2)C1,-1,-10,-26,2,74*,-3
Cc1ccc(S(=O)(=O)N2CCN(C(=O)CNC(=O)c3sc4ccccc4c3Cl)CC2)cc1,·,·,·,·,13,·
Cc1ccc(-c2nn(-c3ccccc3)cc2C(=O)NCC(c2cccs2)N2CCOCC2)cc1 (stereo unspecified),·,·,·,·,-29,·
COc1cccc(/C=N/NC(=O)c2ccc(-c3ccccc3)cc2)c1O,2,18,23,3,76*,-3
CCOC(=O)C1CCN(c2ncnc3c2cnn3-c2ccc(Cl)cc2)CC1,2,10,-5,-4,65*,-2
Nc1c(Cl)ncnc1N/N=C/c1ccc2ccccc2n1,5,66*,-16,8,·,-1
CC(=O)Nc1ccc(NC(=O)/C(Cl)=C/c2ccccc2)cc1,93*,-82,-26,7,-117,2
OC(COCc1ccc2c(c1)OCO2)CN1CCN(Cc2ccccc2)CC1 (stereo unspecified),-1,51*,-26,-4,16,-2
COc1ccc(N=c2cc(-c3ccc(OC)cc3)oc3ccccc23)cc1,5,3,-79,1,-32,2
CCN1C(=O)Cc2cc(S(=O)(=O)NCCc3ccccc3)ccc21,·,·,-18,2,13,·
CCN(CC)CCCNC(=O)c1cc2c(-c3ccc(Cl)cc3)nn(C)c2s1,29*,-3,-14,14,-39,7
CC(=O)N1CCc2c(sc3c2c(=O)n(-c2ccccc2)c(=O)n3CC(=O)NCC2CCCO2)C1 (stereo unspecified),·,·,-34,-6,5,·
CN(C)CCCN(C(=O)CCOc1ccccc1)c1nc2ccc(F)cc2s1,8,33,-11,1,·,26*
CCCC(=O)OCCNc1cc(Sc2nccn2C)c2nonc2c1[N+](=O)[O-],3,75*,-6,0,-1,-1
CN(CC(=O)Nc1ccc(Cl)c(C(F)(F)F)c1)C(=O)C1CSC2(C)CCC(=O)N12 (stereo unspecified),·,·,·,·,-5,·
